This is an account of results in PubChem BioAssay (NCI).

Structures are written as SMILES. “And” between values parts separate entries of the source, which are not always exact repeats. Equal entries are not always repeated. About 83,000 compounds went through this panel and 20% of them were active in at least one assay; those are over-represented in the sample as a whole.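 Cells were grown in 96-well plates and exposed to the test compound at a single concentration for 48 hours; results are reported as percent growth, with values below 10 considered active.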 The source made the active and inactive calls.

Among the test systems are HCT-15 colon; HT29 colon; SNB-75 CNS; SNB-19 CNS; U251 CNS; PC-3 prostate; SK-MEL-5 melanoma; UACC-62 melanoma; LOX IMVI melanoma; SK-MEL-28 melanoma; SK-MEL-2 melanoma; EKVX NSCLC; SN12C renal; UO-31 renal; ACHN renal; CAKI-1 renal; A498 renal; CCRF-CEM leukemia; MOLT-4 leukemia; TK-10 renal.
Common to all, as to experiment: NCI-60 one-dose screen, 48 h (100 = growth as untreated, 0 = no growth, -100 = all killed)
What all share (settings): 10 µM unless noted

With `Oc1ccccc1C=NCC1CCC(CN=Cc2ccccc2O)CC1` (configuration not stated), the growth in the experiment with HCT-15 colon was 7.98% (active); with HT29 colon, 17.1% (inactive); with SNB-75 CNS, 101% (inactive); in the experiment with SNB-19 CNS, 94.6% (inactive); in the experiment with U251 CNS, 78.4% (inactive); in the experiment on PC-3 prostate, 77.8% (inactive). For the same compound, the growth was 92.8% (inactive) in the experiment with SK-MEL-5 melanoma; 88.7% (inactive) in the experiment on UACC-62 melanoma; 80.2% (inactive) in the experiment with LOX IMVI melanoma; 128% (inactive) in the experiment on SK-MEL-28 melanoma; 12.8% (inactive) in the experiment with SK-MEL-2 melanoma; 109% (inactive) in the experiment on EKVX NSCLC. Further, the growth is 91% (inactive) in the experiment with SN12C renal; 72.4% (inactive) in the experiment on UO-31 renal; -13.8% (active) with ACHN renal; 46.1% (inactive) in the experiment with CAKI-1 renal; 117% (inactive) in the experiment on A498 renal; 83.9% (inactive) in the experiment on CCRF-CEM leukemia. The growth in the experiment with MOLT-4 leukemia is 75.6% (inactive).
As to `CC(=O)NC(Cc1ccccc1)C(=O)Oc1ccc2ccccc2c1` (configuration not stated), the growth in the experiment on HCT-15 colon was 87.4% (inactive) and 102% (inactive); with HT29 colon, 114% (inactive) and 96.4% (inactive); in the experiment on SNB-75 CNS, 84.3% (inactive) and 78.1% (inactive); with SNB-19 CNS it was 113% (inactive); in the experiment with U251 CNS, 97.7% (inactive) and 102% (inactive); in the experiment on PC-3 prostate it was 85.5% (inactive) and 90.6% (inactive). Besides, the growth was 101% (inactive) in the experiment on SK-MEL-5 melanoma; 98.8% (inactive) and 99.8% (inactive) with UACC-62 melanoma; 84.9% (inactive) and 87.7% (inactive) with LOX IMVI melanoma; 117% (inactive) and 105% (inactive) in the experiment with SK-MEL-28 melanoma; 108% (inactive) and 113% (inactive) in the experiment on SK-MEL-2 melanoma; 114% (inactive) and 96.4% (inactive) in the experiment with EKVX NSCLC. Besides, the growth in the experiment on SN12C renal is 103% (inactive) and 98.9% (inactive); with TK-10 renal it was 118% (inactive) and 111% (inactive); in the experiment on ACHN renal, 94.6% (inactive) and 97.4% (inactive); in the experiment with CAKI-1 renal, 94.8% (inactive) and 98.1% (inactive); with A498 renal, 130% (inactive) and 97.2% (inactive); with CCRF-CEM leukemia, 100% (inactive) and 86.6% (inactive). The growth with MOLT-4 leukemia is 111% (inactive) and 102% (inactive).
Consider `CNC(=O)c1cc(Oc2ccc(NC(=O)Nc3ccc(Cl)c(C(F)(F)F)c3)cc2)ccn1`, for which the growth in the experiment with HCT-15 colon is 1.74% (active) and 5.49% (active); with HT29 colon, -3.38% (active) and 9.81% (active); with SNB-75 CNS, -38.9% (active) and 21.8% (inactive); in the experiment on SNB-19 CNS it was 13.3% (inactive) and 20.6% (inactive); in the experiment on U251 CNS, 1.89% (active) and 0.072% (active); in the experiment with PC-3 prostate, 11.6% (inactive) and -9.74% (active). For the same compound, the growth is -73.1% (active) and -56.6% (active) in the experiment with SK-MEL-5 melanoma; -49.4% (active) and -25.5% (active) in the experiment on UACC-62 melanoma; -14.6% (active) and -55.1% (active) in the experiment with LOX IMVI melanoma; -15.7% (active) and -26.7% (active) in the experiment on SK-MEL-28 melanoma; -42.9% (active) with SK-MEL-2 melanoma; 4.85% (active) and -2.85% (active) with EKVX NSCLC. Besides, the growth is 6.54% (active) and -7.24% (active) in the experiment with SN12C renal; -11.8% (active) and 25.8% (inactive) in the experiment with TK-10 renal; 5.96% (active) and 0% (active) with ACHN renal; 7.37% (active) and -32.6% (active) with CAKI-1 renal; -73.7% (active) and -21.1% (active) in the experiment with A498 renal; 12% (inactive) and 18.6% (inactive) in the experiment with CCRF-CEM leukemia. Further, in the experiment on MOLT-4 leukemia, the growth is -1.28% (active) and 25.8% (inactive).
As to `CC1(c2ccc3ccccc3c2)CCC(=O)O1` (configuration not stated), the growth in the experiment on HCT-15 colon was 107% (inactive); with HT29 colon, 96.9% (inactive); with SNB-75 CNS, 100% (inactive); in the experiment with SNB-19 CNS, 106% (inactive); with U251 CNS, 99.9% (inactive); with PC-3 prostate, 97.9% (inactive). In addition, the growth in the experiment on SK-MEL-5 melanoma is 105% (inactive); in the experiment with UACC-62 melanoma it was 95.7% (inactive); in the experiment with LOX IMVI melanoma, 93.1% (inactive); in the experiment on SK-MEL-28 melanoma, 102% (inactive); with SK-MEL-2 melanoma, 86.6% (inactive); in the experiment with EKVX NSCLC it was 111% (inactive). Moreover, the growth with SN12C renal is 102% (inactive); in the experiment with UO-31 renal, 81.1% (inactive); in the experiment with ACHN renal it was 101% (inactive); in the experiment on CAKI-1 renal, 100% (inactive); with A498 renal, 113% (inactive); in the experiment with CCRF-CEM leukemia it was 105% (inactive). In the experiment with MOLT-4 leukemia, the growth was 95.2% (inactive).
As for `Cc1ccc(S(=O)(=O)Nc2nc3ccccc3nc2Nc2ccc3nsnc3c2)cc1`, the growth with HCT-15 colon is 32% (inactive) and 58.6% (inactive); in the experiment with HT29 colon, 47.5% (inactive) and 63.2% (inactive); in the experiment on SNB-75 CNS it was 63.3% (inactive) and 65.9% (inactive); with SNB-19 CNS, 47.7% (inactive) and 47.6% (inactive); in the experiment on U251 CNS it was 26.1% (inactive) and 40.1% (inactive); in the experiment with PC-3 prostate, 42.8% (inactive) and 27.3% (inactive). Moreover, the growth was 18.7% (inactive) and 13.7% (inactive) with SK-MEL-5 melanoma; 19% (inactive) and 12.8% (inactive) in the experiment with UACC-62 melanoma; 65.8% (inactive) and 47% (inactive) in the experiment with LOX IMVI melanoma; 49.8% (inactive) and 51.6% (inactive) with SK-MEL-28 melanoma; 7.36% (active) with SK-MEL-2 melanoma; 46.5% (inactive) and 49.7% (inactive) in the experiment on EKVX NSCLC. The growth was 50.9% (inactive) and 34.8% (inactive) with SN12C renal; 43.6% (inactive) and 22.3% (inactive) in the experiment with UO-31 renal; 35.4% (inactive) and 53.3% (inactive) in the experiment on TK-10 renal; 54.5% (inactive) and 61% (inactive) in the experiment on ACHN renal; 56.7% (inactive) and 11.7% (inactive) in the experiment on A498 renal; 44.2% (inactive) in the experiment with CCRF-CEM leukemia. Also, the growth in the experiment on MOLT-4 leukemia is 35.3% (inactive) and 45.3% (inactive).
Consider `O=C1NC(=O)C2(CCc3ccccc32)N1` (configuration not stated), for which the growth with HCT-15 colon is 104% (inactive) and 108% (inactive); with HT29 colon, 104% (inactive) and 109% (inactive); with SNB-75 CNS, 96.2% (inactive) and 94.1% (inactive); with SNB-19 CNS it was 96.2% (inactive) and 103% (inactive); in the experiment on U251 CNS, 109% (inactive) and 99% (inactive); with PC-3 prostate, 133% (inactive) and 88.2% (inactive). The growth in the experiment on SK-MEL-5 melanoma is 99.4% (inactive) and 108% (inactive); with UACC-62 melanoma it was 100% (inactive) and 96.7% (inactive); in the experiment with LOX IMVI melanoma it was 103% (inactive) and 95.7% (inactive); in the experiment with SK-MEL-28 melanoma, 123% (inactive); in the experiment with SK-MEL-2 melanoma it was 129% (inactive) and 51.4% (inactive); in the experiment on EKVX NSCLC it was 103% (inactive) and 99.9% (inactive). The growth with SN12C renal is 104% (inactive) and 95.1% (inactive); with UO-31 renal it was 101% (inactive) and 85.3% (inactive); in the experiment on ACHN renal, 111% (inactive) and 96.7% (inactive); with CAKI-1 renal, 98.4% (inactive) and 89.7% (inactive); with A498 renal it was 94.4% (inactive); in the experiment with CCRF-CEM leukemia, 118% (inactive) and 94.2% (inactive). The growth in the experiment with MOLT-4 leukemia is 101% (inactive) and 83.3% (inactive).
`CN1CCN(C2CCN(C(=O)Nc3cc(Oc4ccc(NC(=O)C5(C(=O)Nc6ccc(F)cc6)CC5)c(F)c4)ccn3)CC2)CC1`: the growth in the experiment on HCT-15 colon was -14.8% (active) and 93.5% (inactive); with HT29 colon, -60.3% (active) and 46.5% (inactive); in the experiment on SNB-75 CNS, -77.5% (active) and 77.2% (inactive); with SNB-19 CNS it was 3.95% (active) and 115% (inactive); with U251 CNS, -86.3% (active) and 98.1% (inactive); in the experiment with PC-3 prostate, -12.3% (active) and 86.1% (inactive). For the same compound, the growth is -98% (active) and 80.1% (inactive) in the experiment with SK-MEL-5 melanoma; -78% (active) and 70.7% (inactive) in the experiment on UACC-62 melanoma; -88.3% (active) and 93.1% (inactive) with LOX IMVI melanoma; -91.6% (active) and 94.3% (inactive) in the experiment with SK-MEL-28 melanoma; 81.3% (inactive) in the experiment with SK-MEL-2 melanoma; 3.24% (active) and 99.4% (inactive) with EKVX NSCLC. Also, the growth in the experiment on SN12C renal is -55.1% (active) and 50.6% (inactive); in the experiment with UO-31 renal it was -61.7% (active) and 92.4% (inactive); with TK-10 renal, -47.9% (active) and 98.4% (inactive); in the experiment with ACHN renal, -3.96% (active) and 53.5% (inactive); with A498 renal, -68.6% (active) and 92.8% (inactive); with CCRF-CEM leukemia, 0.274% (active) and 101% (inactive). In the experiment on MOLT-4 leukemia, the growth was -10.9% (active) and 86.6% (inactive).
Consider `NC(=O)NO`, for which the growth is 106% (inactive) and 72.2% (inactive) in the experiment on HCT-15 colon; 104% (inactive) and 70.3% (inactive) in the experiment with HT29 colon; 91.7% (inactive) and 60.3% (inactive) in the experiment on SNB-75 CNS; 105% (inactive) and 69.6% (inactive) with SNB-19 CNS; 96.6% (inactive) and 65.5% (inactive) in the experiment on U251 CNS; 106% (inactive) and 72.6% (inactive) in the experiment on PC-3 prostate. The growth in the experiment on SK-MEL-5 melanoma was 106% (inactive) and 80.5% (inactive); with UACC-62 melanoma, 103% (inactive) and 74.6% (inactive); in the experiment on LOX IMVI melanoma, 101% (inactive) and 59% (inactive); with SK-MEL-28 melanoma it was 107% (inactive) and 45.5% (inactive); with SK-MEL-2 melanoma it was 110% (inactive) and 94.1% (inactive); in the experiment on EKVX NSCLC, 98.9% (inactive) and 59.5% (inactive). Moreover, the growth in the experiment with SN12C renal is 104% (inactive) and 71.5% (inactive); in the experiment on UO-31 renal it was 87.8% (inactive) and 48.8% (inactive); in the experiment with ACHN renal, 96.9% (inactive) and 67.5% (inactive); with CAKI-1 renal it was 83.9% (inactive) and 77.2% (inactive); with A498 renal it was 104% (inactive) and -7.21% (active); in the experiment on CCRF-CEM leukemia it was 82.2% (inactive) and 68% (inactive). For the same compound, the growth with MOLT-4 leukemia is 95.9% (inactive) and 75.1% (inactive).
